TRHR agonist = agonists of human TRH receptor. P34981. TRHR cells, calcium flux fluo-8, FDSS agonist mode. activation, % at 2 µM. 0.18% of 360,000 active
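In this calcium-flux screen, cells bearing human TRHR are dye-loaded with fluo-8, baselined for 10 cycles, then exposed to library compounds; positive kinetic calcium responses during the agonist phase mark hits, with TRH as control.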
TRHR PAM = TRH receptor (human) allosteric enhancement | P34981 | TRHR cells, fluo-8 calcium fluorescence, EC20 TRH enhancement | enhancement, % at 2 µM | 0.66% of 360,000 active | AID 493056; in the data active = enhancement above about 30%
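Enhancer read-out: after compound pinning and an initial kinetic agonist-mode read, an EC20 of TRH (10 nM final) was injected and fluo-8 calcium signal (Ex 480/Em 530) followed at 1 s/cycle for 100 cycles in TRHR-expressing cells.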
D1 agonist = agonists of human D1 dopamine receptor; 1% of 360,000 active; HEK293 T-REx D1 cells, calcium flux, agonist mode; P21728; activation, % at 2 µM
Target sequence (P21728 whole entry, looked up): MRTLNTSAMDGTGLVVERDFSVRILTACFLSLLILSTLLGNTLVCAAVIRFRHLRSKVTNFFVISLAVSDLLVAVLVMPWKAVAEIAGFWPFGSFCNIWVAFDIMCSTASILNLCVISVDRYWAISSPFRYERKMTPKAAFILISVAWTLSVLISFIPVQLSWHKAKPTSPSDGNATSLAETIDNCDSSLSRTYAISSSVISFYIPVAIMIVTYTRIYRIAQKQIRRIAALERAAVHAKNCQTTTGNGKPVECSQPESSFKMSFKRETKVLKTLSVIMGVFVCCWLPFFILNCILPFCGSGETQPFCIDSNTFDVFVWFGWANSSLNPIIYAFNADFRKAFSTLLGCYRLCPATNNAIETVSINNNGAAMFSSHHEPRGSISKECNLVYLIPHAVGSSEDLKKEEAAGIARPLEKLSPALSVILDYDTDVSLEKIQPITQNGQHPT
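Inducible HEK293 T-REx D1 cells, force-coupled to calcium signalling, were plated at 4000 cells/well with tetracycline and held overnight at 30 C. After no-wash calcium dye loading, compound-evoked calcium rise over 180 s flagged agonists.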
D1 PAM = human D1 dopamine receptor positive modulation | P21728 | HEK293 TREx D1 cells, calcium flux, dopamine EC20 potentiation | potentiation, % at 10 µM | 0.036% of 360,000 active | AID 504651; in the data active = potentiation above about 30%
D1 antagonist = blocks dopamine activation of the human D1 receptor | HEK293 TREx D1 cells, calcium flux, dopamine EC80; active compounds read low | P21728 | 3.2% of 360,000 active | activity change, negative = inhibition, % at 10 µM; in the data active = activity change below about -30%
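Tetracycline-induced HEK293 Trex D1 cells, force-coupled to calcium, dye-loaded; compounds added and read 180 s, then EC80 dopamine added and calcium flux tracked kinetically another 180 s.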
Numbers stand for hits; n = inactive; x = no result given; ! = a repeat was not active. Hits are enriched below; roughly 4.7% of the tested compounds scored in any of these assays. Rule as the data show it, unless noted: active = activation above about 30%; inactive = the rest.

SMILES	TRHR agonist	TRHR PAM	D1 agonist	D1 PAM	D1 antagonist
COc1cc(C(=O)NCC(c2ccc(N(C)C)cc2)N2CCc3ccccc32)cc(OC)c1OC (stereo unspecified)	n	n	n	n	n
CCOc1ccc(-c2c(C)nn3c(C)c(C(=O)NCCc4ccccc4)cnc23)cc1OCC	n	n	n	n	n
Cc1ccc(OCc2cc(C(=O)N(CCO)Cc3cccs3)no2)cc1C	n	n	n	n	-45
COc1ccc(NC(=O)CCN2CCN(c3cccc(Cl)c3)CC2)cc1	n	n	36	n	n
CN(C)c1ccc(/C=c2\sc3nc(-c4ccccc4)nn3c2=O)cc1	n	n	n	n	-57
Cc1cc(OCc2cc(C(=O)N(C)CCOc3ccccc3)no2)cc(C)c1Cl	n	n	37.0	n	n
Cc1nc(Br)c(Br)c(C)c1Br	n	n	n	n	-31
CCc1ccc(C2CC(=O)Nc3cc4c(cc32)OCO4)cc1 (stereo unspecified)	n	n	n	n	n
CCN1C(=NCCc2c[nH]c3ccccc23)N[C@@H](c2ccccc2)C(C(=O)OC)=C1C	n	n	49!	n	n
CCCN(C(=O)c1cn(C)c(=O)c2cc(OC)c(OC)cc12)c1ccc(CC)cc1	n	n	n	n	n
CC(=O)[C@@]1(O)CC[C@H]2[C@@H]3C[C@H](C)C4=CC(=O)C=C[C@]4(C)[C@@]3(F)[C@@H](O)C[C@@]21C	n	n	n	n	-59.3
COCCCNC(=O)CN1C(=O)c2c(c3ccccc3n2C)C1c1ccc(OC)cc1 (stereo unspecified)	n	n	n	n	n
CCOC(=O)C1CCCN(C(=O)c2cccc(NC(=O)c3nsc4ccccc34)c2)C1 (stereo unspecified)	n	n	n	n	n
Cc1ccc(N/C=C/c2onc(C)c2[N+](=O)[O-])cc1	n	n	32.6	n	n
COc1ccc(NC(=O)CSc2nccn2Cc2ccccc2)c(OC)c1	n	n	n	n	-36
COc1ccc(C(=O)NNC(=O)C2CCCO2)cc1 (stereo unspecified)	n	n	n	n	-31.2
CCCOc1ccc(C2CC(=O)Nc3c2c(=O)n(C)c(=O)n3C)cc1OC (stereo unspecified)	n	n	n	n	n
CCOc1nc(C)ccc1-c1noc(CC)n1	n	n	n	n	-38.1
CCc1ccccc1NC(=O)c1cccc(NC(=O)/C=C/c2ccco2)c1	n	n	n	n	-36
Oc1ccc(COCc2ccc(F)cc2)c2cccnc12	n	n	n	n	n
CCOC(=O)C1=NN(c2ccccc2)C2C(=O)N(c3ccccc3OC)C(=O)C12 (stereo unspecified)	n	n	n	n	n
O=C(NCc1cccs1)c1ccc(CSc2nc3ccncc3n2Cc2ccccc2F)cc1	n	n	n	n	n
COc1cc(/C=C(/C#N)c2nc3ccccc3c(=O)[nH]2)ccc1O	n	n	34	n	n
COc1ccc(-c2nn(-c3ccccc3)cc2C(=O)Nc2ccccc2OC)cc1	n	43.9	n	n	n
Cc1oc(-c2ccc(Cl)cc2)nc1CN1CCC(C(=O)NCCCN2CCCC2=O)CC1	n	n	n	n	n
SMILES	TRHR agonist	TRHR PAM	D1 agonist	D1 PAM	D1 antagonist
O=C(NCCc1ccccc1)C1CCN(C2CCN(Cc3ccco3)CC2)CC1	n	n	n	n	-35
Oc1ccc(C2C[C@H]3CC[C@@H]2C3)cc1O (stereo partly specified)	n	n	n	n	n
COc1cccc(CCN2CCC(CNS(=O)(=O)c3cc(-c4cc(C)no4)ccc3C)CC2)c1	n	n	n	n	-55
COc1ccc(-c2cnc(C)o2)cc1S(=O)(=O)Nc1ccc(F)cc1F	n	n	n	n	n
COc1ccc(CNC(=O)CC2N=C3c4ccccc4N=C(SCC(=O)Nc4ccc(C(C)C)cc4)N3C2=O)cc1 (stereo unspecified)	n	n	n	n	n
COCc1[nH]nc2c1C(c1c(F)cccc1Cl)C(C#N)=C(N)O2 (stereo unspecified)	n	n	n	n	n
CCOC(=O)c1c(-c2ccc(OC)cc2)csc1NC(=O)CCN1C(=O)c2ccccc2C1=O	n	n	n	n	n
CCc1ccc(C(=O)c2cn(CC(=O)Nc3ccc(OC)c(Cl)c3)c3nc(C)ccc3c2=O)cc1	n	n	n	n	n
CC(=O)N1CCN(c2ncnc3sc(-c4ccccc4)cc23)CC1	n	40.4	n	n	n
CN1CCc2c(sc(NC(=O)c3ccc(S(=O)(=O)N4CCCCCC4)cc3)c2C(N)=O)C1	51	n	n	n	n
COc1ccc(Br)cc1CNC(=O)c1cc2n(n1)CCCN(Cc1ccc(C)cc1)C2=O	n	n	n	n	n
COc1ccc(C(=O)NC2CC3CCCC(C2)N3Cc2ccccc2)cc1 (stereo unspecified)	n	n	n	n	-48.8
Cc1cccc(N2CCN(C(=S)NC3CCCCC3)CC2)c1C	n	n	n	n	-33.3
Cn1c(=O)oc2cc(S(=O)(=O)N3CCCC(C(=O)Nc4ccc(Br)cc4F)C3)ccc21 (stereo unspecified)	n	n	n	n	n
COc1ccc(NC(=O)CSC2=Nc3ccccc3C3=NC(CC(=O)NCc4ccco4)C(=O)N23)cc1 (stereo unspecified)	n	n	n	n	n
O=C(/C=C/c1cccc(F)c1)NC1CCN(Cc2ccccc2)CC1	n	n	n	x	-45
CC(=O)N1CCN(c2csc3ccc(F)cc3c2=O)CC1	n	n	n	n	n
COC(=O)Cc1c(C)c2ccc(OCC(=O)N3CCOCC3)cc2oc1=O	n	n	n	n	-32
Cc1cccc(C(=O)N2CCc3cc(-c4csc(NC(=O)CN5CCCC5)n4)ccc32)c1	n	n	n	n	-31
CCOC(=O)C1(CCOc2ccccc2)CCN(Cc2cccc(OC)c2O)CC1	n	n	n	n	-45
CC1CCN(C(=S)Nc2ccc(SC(F)F)cc2)CC1	n	n	n	n	-41
COc1ccccc1NC(=O)c1ccc(NC2=NC3CS(=O)(=O)CC3S2)cc1 (stereo unspecified)	n	n	n	n	-35
C[C@H](NC(=O)c1nc[nH]c1C(=O)N[C@H](C)c1ccccc1)C(=O)OCc1ccccc1	n	n	n	n	-33.0
CCOC(=O)CC1=C(C#N)C(c2cccnc2)C(C(=O)OCC)=C(N)O1 (stereo unspecified)	n	n	n	n	n
Cc1cccc(-n2c(SCC(=O)N3CCCC3)nc3n[nH]c(C)c3c2=N)c1	n	40	n	n	n
CN(C)c1ccc(CNC(=O)c2cc3cc(S(=O)(=O)N4CCCCC4)ccc3n2C)cc1	n	n	n	n	n
COC(=O)c1ccc(COc2cc(O)c3c(c2)OC(C)(C)CC3=O)cc1	n	n	n	n	-35
COc1ccccc1CNC(=O)Cn1c(=O)oc2cc(S(=O)(=O)NCc3ccccc3)ccc21	n	n	n	n	n
